Compounds without any hit were thinned out: in the full panel of roughly 83,000, 20% have a hit.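 Activity criterion: percent growth below 10, measured after cells in 96-well plates were exposed to a single compound concentration for 48 hours.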 Values without a mark were called inactive. Calls of active or inactive are those of the source.
System: HOP-62 NSCLC
Assay: NCI-60 one-dose screen, 48 h (100 = growth as untreated, 0 = no growth, -100 = all killed)
Conditions: 10 µM

Compound | growth
CC1=C(C=O)C2=C(C)C3(CC3)[C@@](C)(O)C(=O)C2=C1 | 37.5%
N#C[Se]CC(=O)Nc1cccc(C(F)(F)F)c1 | -57.6% (active)
CCC[Se]C(=O)c1ccc(C(=O)[Se]CCC)s1 | -77.7% (active)
C[C@H]1[C@@H](CC(=O)N[C@@H](Cc2coc3ccccc23)B(O)O)O[C@@H]2OC3(C)CC[C@H]4[C@H](C)CC[C@@H]1[C@@]24OO3 | -17.3% (active)
O=C(/C=C/c1ccco1)c1nc2ccccc2n1Cc1ccc(F)cc1 | 87.6%
COC(=O)C[C@](O)(CCC(C)C)C(=O)O[C@H]1C(OC)=C[C@@]23CCCN2CCc2cc4c(cc2[C@@H]13)OCO4 | 4.64% (active)
C[C@H]1[C@H](OC(=O)CCC(=O)N(CCCc2cn(-c3ccc(C#N)cc3)nn2)CCNc2ccnc3cc(Cl)ccc23)O[C@@H]2OC3(C)CC[C@H]4[C@H](C)CC[C@@H]1[C@@]24OO3 | 66.4%
